# Experimental data reported in publication PMC5540273 (PLoS ONE, 2017).
# Experiments:
# Details in all cases: concentration: 1 μM, replicates: in singlicate; n = 1
# WNK4 = test system: WNK4
# YANK1 = test system: T1, YANK1
# T1 construct: gene STK32A
# YANK2 = test system: T2, YANK2
# T2 construct: gene STK32B
# YANK3 = test system: T3, YANK3
# T3 construct: gene STK32C
# YES = test system: T4, YES
# T4 construct: gene YES1
# YSK1 = test system: T5, YSK1
# T5 construct: gene STK25
# YSK4 = test system: T6, YSK4
# T6 construct: gene MAP3K19
# ZAK = test system: ZAK
# ZAP70 = test system: ZAP70
# p38-alpha = test system: T7, p38-alpha
# T7 construct: gene MAPK14
# 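Also: KINOMEscan kinase panel screen.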
Compound,%Inh (WNK4) [%],%Inh (YANK1) [%],%Inh (YANK2) [%],%Inh (YANK3) [%],%Inh (YES) [%],%Inh (YSK1) [%],%Inh (YSK4) [%],%Inh (ZAK) [%],%Inh (ZAP70) [%],%Inh (p38-alpha) [%]
Cl.Fc1ccccc1COc1ccc(Nc2ncnc3ccc(-c4nnc(C(F)(F)F)o4)cc23)cc1Cl [GW424170],0,3,0,3,5,0,0,1,0,0
CCC(CC)(CC)n1cnc2c(N)ncnc21 [SKF-97620],23,18,12,9,0,0,31,0,29,3
CCc1nc(-c2cccc(C)c2)c(-c2ccnc(NC(=O)c3ccccc3)c2)s1,18,13,41,15,19,2,23,0,0,–
Fc1cccc(COc2ccc(Nc3ncnc4nn5ccccc5c34)cc2Cl)c1 [GW689066],23,0,0,6,13,1,3,4,0,11
CCn1c(-c2ccncc2)nc2cnccc21 [SB-735216],22,0,4,7,16,0,74,23,0,0
Oc1ccc2ncnc(Nc3ccc(OCc4ccccc4)cc3)c2c1 [GI262866],14,0,0,15,0,0,7,18,0,0
Nc1nccc2scc(-c3ccc4c(c3)CCN4C(=O)Cc3cc(F)ccc3F)c12 [GSK2587663],5,26,0,20,10,11,32,9,0,0
Clc1cc(Nc2ncnc3cc[nH]c23)ccc1OCc1ccccn1,25,12,3,51,0,0,34,18,0,18
FC(F)(F)c1ccc(-c2cc(-c3c[nH]nc3-c3ccccn3)ccn2)cc1 [GW599550],42,98.8,10,0,6,20,28,24,0,28
Cc1cc(N2CCC(NS(=O)(=O)c3ccc(F)cc3)CC2)nc(Nc2cccc(C#N)c2)n1.O=C(O)C(F)(F)F [GSK1653537],0,2,1,29,0,22,0,0,0,0
Cl.c1ccc(Cn2ncc3cc(Nc4ncnc5ccccc45)ccc32)cc1 [GW273749],0,6,0,0,16,17,30,0,0,10
COc1ccc(Nc2nccc(N3CCC(NC(=O)c4cccc(NC(C)=O)c4)C3)n2)cc1 (stereo not shown) [GSK1379732],100,22,0,20,0,11,5,10,0,30
c1ccc(-c2ccc3c(-c4ccnc(Nc5ccc6c(c5)OCCO6)n4)cnn3n2)cc1 [GW818941],0,0,13,0,5,0,0,10,20,0
CC(C)(C)c1ccc(-n2cnc3c(N)ncnc32)cc1 [SKF-97263],0,0,11,11,6,0,15,10,0,0
O=C(c1ccc(-c2cc(-c3c[nH]nc3-c3ccccn3)ccn2)cc1)N1CCCC1 [GW792479],14,0,13,0,0,0,0,28,2,7
COc1ccc(-c2oc3ncnc(N)c3c2-c2ccc(OC)cc2)cc1 [SB-589132],55,19,12,21,44,6,57,9,0,7
CNc1nccc(-c2c(-c3ccc(F)cc3)ncn2C2CCN(C)CC2)n1 [SB-222903],9,0,17,6,0,0,7,0,0,98.6
